Experimental data reported in PubChem BioAssay (NCI).
Compounds without any hit were thinned out: in the full panel of roughly 83,000, 20% have a hit.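 Percent growth is the endpoint: 0 to 100 indicates growth inhibition (40 means 60% inhibition), 0 means no net growth, and negative values indicate cell death.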 Values without a mark were called inactive. The source made the active and inactive calls. How the source made its calls: active means growth percent below 10; inactive means the rest.

Legend:
Assay in all cases: NCI-60 one-dose screen, 48 h (100 = growth as untreated, 0 = no growth, -100 = all killed)
Settings in all cases: 10 µM unless noted
DU-145 prostate = system: DU-145 prostate
K-562 leukemia = system: K-562 leukemia
MALME-3M melanoma = system: MALME-3M melanoma
MDA-MB-231 breast = system: MDA-MB-231 breast
RXF 393 renal = system: RXF 393 renal
SF-268 CNS = system: SF-268 CNS
SF-539 CNS = system: SF-539 CNS
UACC-257 melanoma = system: UACC-257 melanoma
M14 melanoma = system: M14 melanoma
SF-295 CNS = system: SF-295 CNS

Compound	growth (DU-145 prostate)	growth (K-562 leukemia)	growth (MALME-3M melanoma)	growth (MDA-MB-231 breast)	growth (RXF 393 renal)	growth (SF-268 CNS)	growth (SF-539 CNS)	growth (UACC-257 melanoma)	growth (M14 melanoma)	growth (SF-295 CNS)
NNc1cccc(/C=C/c2ccccc2)cc1=O	68.2%	45.5%	103%	58.1%	91.9%	57.6%	62.4%	95.3%	61.4%	–
O=C(Nc1cccc(-n2cc(-c3ccncc3)c(-c3ccc(Cl)c(O)c3)n2)c1)Nc1cccc(C(F)(F)F)c1	23.1%	13.4%	1.16% (active)	21.3%	31.3%	28.5%	38.5%	-11.6% (active)	16.6%	–
O=c1c2sc3ncccc3c2nnn1-c1ccccc1	115%	93.3%	105%	97.2%	101%	102%	102%	102%	108%	–
O=[N+]([O-])c1ccc(OCCCOc2ccccc2)cc1	108%	99%	110%	104%	116%	106%	110%	100%	114%	–
COc1cc(-c2nn(-c3cccc(NC(=O)c4cccc(C(F)(F)F)c4)c3)cc2-c2ccncc2)ccc1Cl	2.16% (active)	6.11% (active)	10.1%	4.67% (active)	-42.8% (active)	30.5%	-48.8% (active)	34.5%	–	–
O=C(/C=C/c1c[nH]c2ccccc12)c1ccc(O)c(CN2CCN(c3ccc(F)cc3)CC2)c1	107%	103%	101%	98.7%	108%	94%	98.3%	115%	99.4%	–
OC(c1cc2cc(Br)ccc2c2cc(Br)ccc12)C1CCCCN1 (stereo not drawn)	-93.5% (active)	-72.2% (active)	-57.5% (active)	-73.5% (active)	-94.1% (active)	-84.5% (active)	-82.9% (active)	-82.9% (active)	-75.8% (active)	–
O=C(Nc1cccc(-n2cc(-c3ccncc3)c(-c3ccc(Cl)c(O)c3)n2)c1)Nc1ccc(Cl)c(Cl)c1	25.9%	11.4%	10.3%	-0.72% (active)	4.46% (active)	29.1%	37%	-17.3% (active)	17.2%	–
Nc1nc(=O)c2ccccc2s1	124%	122%	110%	109%	118%	113%	–	118%	107%	105%
COc1ccc(C2=CC(c3cc(OC)c(OC)c(OC)c3)NC(=O)N2)cc1OC (stereo not drawn)	-17.1% (active)	10.6%	11.2%	21.8%	0.616% (active)	32.2%	–	57.2%	17.2%	6.53% (active)
COc1cc(-c2nn(-c3cccc(NC(=O)Nc4cc(C(F)(F)F)cc(C(F)(F)F)c4)c3)cc2-c2ccncc2)ccc1Cl	3.89% (active)	-10.7% (active)	-10.7% (active)	-92% (active)	-68.1% (active)	-46.3% (active)	-53.5% (active)	-45.1% (active)	-42.1% (active)	–
Nc1cc2c([nH]c[n+]2CC#CCCl)c(SCC#CCCl)n1	-5.81% (active)	5.47% (active)	-46.4% (active)	-50.2% (active)	-90.5% (active)	-9.39% (active)	-75.3% (active)	-59.5% (active)	-90.9% (active)	–
Fc1ccc(Nc2nc(NCCNc3ccnc4cc(Cl)ccc34)nc(N3CCOCC3)n2)cc1	75%	1.44% (active)	-63.1% (active)	20.1%	21.3%	66.6%	69.3%	-88.8% (active)	-42.7% (active)	–
COc1cc(-c2nn(-c3cccc(NC(=O)c4ccc(Cl)c(C(F)(F)F)c4)c3)cc2-c2ccncc2)ccc1Cl	65.4%	8.65% (active)	16.8%	25.8%	-0.403% (active)	46.7%	33%	23.5%	–	–
O=C(Nc1cccc(-n2cc(-c3ccncc3)c(-c3ccc(Cl)c(O)c3)n2)c1)Nc1ccc(Cl)c(C(F)(F)F)c1	-17% (active)	-20.8% (active)	-16.6% (active)	-36.4% (active)	-76% (active)	-34.5% (active)	-26.1% (active)	-54% (active)	-25.5% (active)	–
Nc1nnc(-c2ccc3ccccc3c2O)o1	117%	93.5%	89.1%	92.4%	99.2%	94.8%	95.7%	102%	86.4%	–
O=C(Nc1cccc(-n2cc(-c3ccncc3)c(-c3ccc(Cl)c(O)c3)n2)c1)Nc1cc(C(F)(F)F)cc(C(F)(F)F)c1	-28.2% (active)	-19.5% (active)	-23% (active)	-88.9% (active)	-66.7% (active)	-36.4% (active)	-63% (active)	-50.9% (active)	-37.2% (active)	–
CC(C)(C)NCCC(O)c1cc2c(Cl)cc(Cl)cc2c2cc(C(F)(F)F)ccc12 (stereo not drawn)	-95.1% (active)	-72.2% (active)	-53.3% (active)	-74.4% (active)	-95.9% (active)	-88.6% (active)	-82.2% (active)	-81.7% (active)	–	–
COC(=O)c1cc(=O)nc(N/N=C/c2ccco2)s1	112%	101%	108%	117%	102%	106%	108%	117%	121%	–
Cc1ccc(S(=O)(=O)NCCNc2nccc(-c3c(-c4ccc(O)cc4)nc4sccn34)n2)cc1	102%	81.7%	95.6%	97.7%	92.2%	95.6%	107%	108%	93.3%	–
COc1cc(-c2nn(-c3cccc(NC(=O)c4ccccc4)c3)cc2-c2ccncc2)ccc1Cl	11.6%	2.59% (active)	22.4%	5.8% (active)	-19.2% (active)	18.7%	-15% (active)	8.64% (active)	-3.82% (active)	–
COc1ccc(C2C=C(c3ccc(N)cc3)N=C3SC=CN32)cc1OC (stereo not drawn)	107%	97.5%	92.8%	123%	110%	104%	99.9%	103%	106%	–
O=S(=O)(NCCNc1nccc(-c2c(-c3cccc(O)c3)nc3sccn23)n1)c1ccc(F)cc1	78.6%	47.8%	18.3%	77.6%	52.5%	73.3%	96.5%	-0.678% (active)	27.3%	–
CCCCCCCCCCCCCCCCNC(=O)OC(C)C	-23.3% (active)	8% (active)	81.2%	23.8%	80.1%	64.9%	–	95.8%	35.7%	20.8%
COc1ccc(C2=Nn3c(nnc3-n3nc(C)cc3C)SC2)cc1	-15.9% (active)	4.47% (active)	49.9%	-7.82% (active)	4.22% (active)	29.9%	1.51% (active)	64.7%	10%	–
Cc1ccc(-c2nc(C(Cl)Cl)n3nc(-c4ccccc4)cc3n2)cc1	-9.74% (active)	21.2%	74.7%	11.5%	–	8.85% (active)	29.8%	94.1%	95.7%	66.2%
Clc1cc2c(nn1)Nc1ccccc1S2	109%	98.2%	103%	114%	–	102%	89%	73.5%	107%	108%
COc1cc(/C=C/C(=O)c2ccc(Nc3ncnc4cc(OC)c(OC)cc34)cc2)cc(OC)c1	115%	41.3%	118%	104%	–	98.4%	101%	95.1%	112%	93.3%
Cc1[nH]c2ccc(F)cc2c1CCNC(=O)C1CCN(C(=O)c2ccccc2)CC1	82.9% [25 µM]	90.4% [25 µM]	75.6% [25 µM]	79.4% [25 µM]	–	79.5% [25 µM]	86.4% [25 µM]	98.3% [25 µM]	98.3% [25 µM]	96.1% [25 µM]
